Test results reported in PubChem BioAssay (NCI).
The panel holds about 79,000 compounds, 15% with a hit somewhere; the sample as a whole holds those more often. Calls of active or inactive are those of the source. Cut-off read from the data, not from the text of the source: active = growth inhibition above about 70%; inactive = the rest.

Columns and labels:
[1] = NCI Yeast Anticancer Drug Screen. Data for the rad52 strain (AID 147);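 note: 0% = growth of vehicle-treated control cultures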; details: S. cerevisiae rad52 mutant growth inhibition, hits give high values
Procedure, shortened: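 Vehicle-treated cultures served as the reference for growth inhibition of compound-exposed yeast bearing a DNA repair mutation.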

[2] = NCI Yeast Anticancer Drug Screen. Data for the wt1 strain (AID 149);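 note: 0% = growth of vehicle-treated wt1 cultures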; details: S. cerevisiae wt1 strain (SPY 50644) growth inhibition, hits give high values
Procedure, shortened: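 Yeast wt1 strain exposed to compounds; growth inhibition measured relative to vehicle-treated controls.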

[3] = NCI Yeast Anticancer Drug Screen. Data for the mgt1 strain (AID 153); details: S. cerevisiae mgt1 mutant growth inhibition, hits give high values
Procedure, shortened: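 mgt1 strain exposed; growth vs vehicle control recorded as inhibition.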

[4] = NCI Yeast Anticancer Drug Screen. Data for the rad50 strain (AID 155);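 note: 0% = growth of vehicle-only cultures of the same strain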; details: S. cerevisiae rad50 strain growth inhibition, hits give high values
Procedure, shortened: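 Yeast carrying a defined DNA repair defect were exposed to test compounds, and growth was compared with vehicle-treated controls to give percent inhibition.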

[5] = NCI Yeast Anticancer Drug Screen. Data for the mec2-1 strain (AID 157); details: S. cerevisiae mec2-1 strain, hits give high values
Procedure, shortened: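 Vehicle-treated cultures served as reference for growth inhibition of compound-exposed mec2-1 yeast.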

[6] = NCI Yeast Anticancer Drug Screen. Data for the rad14 strain (AID 159);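 note: 0% = growth of vehicle-treated control cultures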; details: S. cerevisiae rad14 strain growth inhibition, hits give high values
Procedure, shortened: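 Yeast cells carrying a defined DNA-repair defect were exposed to compounds, and growth inhibition was calculated relative to vehicle-treated control cultures.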

[7] = NCI Yeast Anticancer Drug Screen. Data for the sgs1 mgt1 strain (AID 161);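 note: 0% = growth of cultures given vehicle only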; details: S. cerevisiae sgs1 mgt1 strain, hits give high values
Procedure, shortened: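 Mutant yeast exposed to compound; growth scored against vehicle-only wells.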

[8] = NCI Yeast Anticancer Drug Screen. Data for the CLN2oe strain (AID 163);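 note: 0% = growth of vehicle-only control cultures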; details: S. cerevisiae CLN2oe strain, hits give high values
Procedure, shortened: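 Inhibition relative to vehicle-treated yeast is reported. Cells: strain with genetic alteration in cell-cycle control, grown with compound.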

[9] = NCI Yeast Anticancer Drug Screen. Data for the cln2 rad14 strain (AID 165);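 note: 0% = growth equal to vehicle treated cultures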; details: S. cerevisiae cln2 rad14 strain, hits give high values
Procedure, shortened: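 Each compound was tested on cln2 rad14 yeast. Inhibition of growth was calculated against vehicle-exposed controls.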

[10] = NCI Yeast Anticancer Drug Screen. Data for the bub3 strain (AID 167); details: S. cerevisiae bub3 mutant strain, hits give high values
Procedure, shortened: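 Compounds were applied to a genetically altered yeast strain carrying a cell-cycle control defect. Growth inhibition was scored against vehicle-treated controls.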

[11] = NCI Yeast Anticancer Drug Screen. Data for the wt2 strain (AID 169);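 note: 0% = growth of vehicle-treated yeast cultures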; details: S. cerevisiae wt2 strain growth inhibition, hits give high values
Procedure, shortened: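 Inhibition of yeast growth was determined after compound treatment, normalised to controls receiving only vehicle.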

[12] = NCI Yeast Anticancer Drug Screen. Data for the mlh1 strain (AID 171);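 note: 0% = growth of vehicle-treated control cultures of the same strain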; details: S. cerevisiae mlh1 strain growth inhibition, hits give high values
Procedure, shortened: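 Vehicle-normalised growth inhibition of a repair- or checkpoint-altered yeast strain following compound treatment.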

[13] = NCI Yeast Anticancer Drug Screen. Data for the sgs1 strain (AID 173);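 note: 0% = growth of vehicle-only control cultures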; details: S. cerevisiae sgs1 mutant, hits give high values
Procedure, shortened: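 Screen format: yeast with repair or checkpoint alterations, compound exposure, growth read relative to vehicle.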

[14] = NCI Yeast Anticancer Drug Screen. Data for the mlh1 rad18 strain (AID 175); details: S. cerevisiae mlh1 rad18 strain growth inhibition, hits give high values
Procedure, shortened: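 Vehicle-treated cultures served as the reference for growth inhibition in a yeast strain carrying DNA damage repair alterations exposed to each compound.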

[15] = NCI Yeast Anticancer Drug Screen. Data for the rad18 strain (AID 177); details: S. cerevisiae rad18 mutant growth inhibition, hits give high values
Procedure, shortened: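 Test articles were incubated with altered yeast defective in DNA damage repair. Results are given as inhibition of growth versus vehicle.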

[16] = at 5.0 µM (retest, dose inferred, filed as 0.5)
[17] = at 50.0 µM (retest, dose inferred, filed as 5.0)

Measured: growth inhibition

O=C1CCC(Cc2ccccc2)CN1 (centres undefined)
active: [3]; at 100.0 µM 93% | [7]; [17] 80% | [7]; at 50.0 µM 81.5% | [11]; at 100.0 µM 92% | [12]; at 100.0 µM 90% | [13]; at 100.0 µM 93%
inactive: [1]; at 1.2 µM -1% | [1]; at 3.7 µM -1% | [1]; at 11.0 µM -2% | [1]; at 33.0 µM -3% | [1]; at 100.0 µM 0% | [2]; at 1.2 µM -3% | [2]; at 3.7 µM -2% | [2]; at 11.0 µM 1% | [2]; at 33.0 µM -2% | [2]; at 100.0 µM -1% | [3]; at 1.2 µM -1% | [3]; at 3.7 µM -5% | [3]; at 11.0 µM -1% | [3]; at 33.0 µM 68% | [4]; at 1.2 µM -1% | [4]; at 3.7 µM -2% | [4]; [16] 10% | [4]; at 11.0 µM -2% | [4]; at 33.0 µM -3% | [4]; [17] 7% | [4]; at 50.0 µM 7.1% | [4]; at 100.0 µM -1% | [5]; at 1.2 µM -1% | [5]; at 3.7 µM -1% | [5]; [16] -11% | [5]; at 11.0 µM 0% | [5]; at 33.0 µM -1% | [5]; [17] -3% | [5]; at 50.0 µM 19.7% | [5]; at 100.0 µM 3% | [6]; at 1.2 µM -2% | [6]; at 3.7 µM -1% | [6]; at 11.0 µM -2% | [6]; at 33.0 µM -1% | [6]; at 100.0 µM 1% | [7]; [16] 3% | [8]; at 1.2 µM -8% | [8]; at 3.7 µM -5% | [8]; at 11.0 µM 3% | [8]; at 33.0 µM -4% | [8]; at 100.0 µM -6% | [9]; [16] -2% | [9]; [17] 4% | [9]; at 50.0 µM 0.15% | [10]; at 1.2 µM -4% | [10]; at 3.7 µM -5% | [10]; [16] -11% | [10]; at 11.0 µM -5% | [10]; at 33.0 µM -7% | [10]; [17] -8% | [10]; at 50.0 µM 10.9% | [10]; at 100.0 µM -8% | [11]; at 1.2 µM -3% | [11]; at 3.7 µM 0% | [11]; at 11.0 µM 3% | [11]; at 33.0 µM 50% | [12]; at 1.2 µM -3% | [12]; at 3.7 µM -2% | [12]; at 11.0 µM 0% | [12]; at 33.0 µM 37% | [13]; at 1.2 µM 0% | [13]; at 3.7 µM 1% | [13]; at 11.0 µM 11% | [13]; at 33.0 µM 62% | [14]; [16] -9% | [14]; [17] 1% | [14]; at 50.0 µM 3.7% | [15]; at 1.2 µM 1% | [15]; at 3.7 µM -2% | [15]; at 11.0 µM 4% | [15]; at 33.0 µM 0% | [15]; at 100.0 µM 1%

N#C/C(=C\NC(=S)Nc1ccc(S(N)(=O)=O)cc1)C(=O)c1ccc2ccccc2c1
active: [4]; [17] 97% | [5]; [16] 87% | [5]; [17] 95% | [7]; [17] 96% | [9]; [16] 92% | [9]; [17] 78% | [10]; [16] 99% | [10]; [17] 91% | [14]; [16] 84% | [14]; [17] 97%
inactive: [1]; at 1.2 µM -2% | [1]; at 3.7 µM -1% | [1]; at 11.0 µM 0% | [1]; at 33.0 µM -3% | [1]; at 100.0 µM 3% | [2]; at 1.2 µM 2% | [2]; at 3.7 µM 3% | [2]; at 11.0 µM 1% | [2]; at 33.0 µM 1% | [2]; at 100.0 µM 3% | [3]; at 1.2 µM -2% | [3]; at 3.7 µM -3% | [3]; at 11.0 µM -3% | [3]; at 33.0 µM -12% | [3]; at 100.0 µM 0% | [4]; at 1.2 µM -5% | [4]; at 3.7 µM -16% | [4]; [16] 57% | [4]; at 11.0 µM -18% | [4]; at 33.0 µM -2% | [4]; at 50.0 µM -13.3% | [4]; at 100.0 µM -1% | [5]; at 1.2 µM 0% | [5]; at 3.7 µM 2% | [5]; at 11.0 µM 2% | [5]; at 33.0 µM 5% | [5]; at 50.0 µM -3.5% | [5]; at 100.0 µM -1% | [6]; at 1.2 µM -1% | [6]; at 3.7 µM -1% | [6]; at 11.0 µM 1% | [6]; at 33.0 µM 2% | [6]; at 100.0 µM 6% | [7]; [16] 25% | [7]; at 50.0 µM -13.2% | [8]; at 1.2 µM -2% | [8]; at 3.7 µM -4% | [8]; at 11.0 µM -4% | [8]; at 33.0 µM 0% | [8]; at 100.0 µM -1% | [9]; at 50.0 µM 39.2% | [10]; at 1.2 µM -2% | [10]; at 3.7 µM -1% | [10]; at 11.0 µM -2% | [10]; at 33.0 µM -3% | [10]; at 50.0 µM -16.1% | [10]; at 100.0 µM -3% | [11]; at 1.2 µM -1% | [11]; at 3.7 µM -1% | [11]; at 11.0 µM -1% | [11]; at 33.0 µM 0% | [11]; at 100.0 µM -1% | [12]; at 1.2 µM -1% | [12]; at 3.7 µM 1% | [12]; at 11.0 µM 1% | [12]; at 33.0 µM 3% | [12]; at 100.0 µM 5% | [13]; at 1.2 µM 0% | [13]; at 3.7 µM 2% | [13]; at 11.0 µM 0% | [13]; at 33.0 µM 7% | [13]; at 100.0 µM 9% | [14]; at 50.0 µM 22.1% | [15]; at 1.2 µM -9% | [15]; at 3.7 µM -1% | [15]; at 11.0 µM 0% | [15]; at 33.0 µM -1% | [15]; at 100.0 µM 5%

CSC(=S)N/N=C/c1ccccc1
active: [4]; at 11.0 µM 82% | [4]; at 33.0 µM 83% | [4]; [17] 86% | [4]; at 50.0 µM 94.6% | [4]; at 100.0 µM 82% | [5]; [17] 76% | [5]; at 50.0 µM 75.8% | [7]; [17] 87% | [7]; at 50.0 µM 75.2% | [10]; [17] 82% | [10]; at 50.0 µM 90% | [14]; [17] 85% | [14]; at 50.0 µM 89.5% | [15]; at 11.0 µM 86% | [15]; at 33.0 µM 86% | [15]; at 100.0 µM 81%
inactive: [1]; at 1.2 µM 10% | [1]; at 3.7 µM 20% | [1]; at 11.0 µM 53% | [1]; at 33.0 µM 67% | [1]; at 100.0 µM 67% | [2]; at 1.2 µM 4% | [2]; at 3.7 µM 11% | [2]; at 11.0 µM 29% | [2]; at 33.0 µM 48% | [2]; at 100.0 µM 43% | [4]; at 1.2 µM 28% | [4]; at 3.7 µM 57% | [4]; [16] 38% | [5]; at 1.2 µM 5% | [5]; at 3.7 µM 13% | [5]; [16] 48% | [5]; at 11.0 µM 10% | [5]; at 33.0 µM 20% | [5]; at 100.0 µM 23% | [6]; at 1.2 µM -1% | [6]; at 3.7 µM -1% | [6]; at 11.0 µM 12% | [6]; at 33.0 µM 22% | [6]; at 100.0 µM 29% | [7]; [16] 26% | [8]; at 1.2 µM -3% | [8]; at 3.7 µM 3% | [8]; at 11.0 µM 14% | [8]; at 33.0 µM 22% | [8]; at 100.0 µM 17% | [9]; [16] 16% | [9]; [17] 21% | [9]; at 50.0 µM 49.3% | [10]; at 1.2 µM 32% | [10]; at 3.7 µM 28% | [10]; [16] 46% | [10]; at 11.0 µM 59% | [10]; at 33.0 µM 60% | [10]; at 100.0 µM 59% | [11]; at 1.2 µM -2% | [11]; at 3.7 µM 2% | [11]; at 11.0 µM 16% | [11]; at 33.0 µM 28% | [11]; at 100.0 µM 37% | [12]; at 1.2 µM 1% | [12]; at 3.7 µM 3% | [12]; at 11.0 µM 25% | [12]; at 33.0 µM 26% | [12]; at 100.0 µM 37% | [13]; at 1.2 µM 0% | [13]; at 3.7 µM 5% | [13]; at 11.0 µM 21% | [13]; at 33.0 µM 44% | [13]; at 100.0 µM 55% | [14]; [16] 48% | [15]; at 1.2 µM 23% | [15]; at 3.7 µM 55%
